Compound activity as filed in PubChem.
NALP1 inh = blocks the NALP1 inflammasome reconstituted in yeast. S. cerevisiae NALP1/ASC/caspase-1 growth, X-gal OD620, 72 h. actives 0.61% (n = 280,000). inhibition, % at 10 µM; in the data active = inhibition mostly above about 24%, no sharp cut-off; inactive = mostly below about 32%
SUMO Mot1 rescue = blocks SUMOylation pathway, rescuing yeast Mot1-301 growth. S. cerevisiae Mot1-301 growth rescue, ATP luminescence, 38.5C; percent above DMSO median, 100 means doubled. growth rescue, % at 18.8 µM. actives 1% (n = 320,000). AID 2716;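 active = every valid replicate shows activation above 250% relative to neutral control wells; inactive = the rest, any valid replicate at or below 250%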;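 note: OY570 slx delta 5 strain wells were the positive control but not used for scaling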
PolyA inh = inhibitors of polyadenylation in S. cerevisiae; actives 0.02% (n = 300,000); S. cerevisiae SKY197-pL101 polyadenylation reporter, beta-gal luminescence; efflux-impaired pdr1/pdr3 knockout yeast; score 100 = 6 SD above DMSO; activity score, % at 12 µM;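 active = lowest replicate activity score at least 50, where 100 means six control SD above control mean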;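 note: yeast exposed to compound for 9 h at 30 °C; higher score means more reporter readthrough which indicates perturbed polyadenylation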
NALP3 yeast inh = inhibitors of NALP3 inflammasome in yeast | inhibition, % at 10 µM | AID 2825 | actives 0.39% (n = 330,000) | Yeast reconstituted NLRP3/ASC/caspase-1, beta-gal luminescence, 24 h;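 active = inhibition of 50% or more; inactive = inhibition below 50%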;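 note: plate controls were induced DMSO wells for no effect and uninduced yeast grown without galactose for full effect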
NALP3 yeast conf = NALP3 inhibition confirmation in yeast | shares compounds with NALP3 yeast inh | yeast expressing human NALP3, luminescence | inhibition, % at 10 µM | actives 81% (n = 1,300); in the data active = inhibition above about 48%
Casp1-ASC yeast = caspase-1-ASC yeast counter-screen hit. inhibition, % at 10 µM. shares compounds with NALP3 yeast inh. yeast expressing Caspase-1-ASC, luminescence counter screen. AID 488784. actives 66% (n = 1,000)
NALP3 yeast rt = confirmation retest of NALP3 inhibitors in yeast | yeast expressing human NALP3, luminescence read-out | shares compounds with NALP3 yeast inh | inhibition, % at 10 µM | actives 53% (n = 1,000)
* hit, by the source's call; x = no result given. This is a sample that favours compounds with a hit; in the whole collection about 1.8% have one here. Cut-off read from the data, not from the text of the source, unless noted: active = inhibition above about 50%; inactive = the rest.

SMILES | NALP1 inh | SUMO Mot1 rescue | PolyA inh | NALP3 yeast inh | NALP3 yeast conf | Casp1-ASC yeast | NALP3 yeast rt
Cc1ccc(-c2c[nH]c(=S)n2-c2ccccc2)cc1 | 10.5 | x | -14.1 | 61.0* | 35.7 | 39.0 | 28.9
O=C(NCCC1=CCCCC1)c1ccc([N+](=O)[O-])cc1 | 39.2 | 474.4 | 11.4 | 57.7* | 21.7 | x | x
Cc1nc2ccc(NC(=O)Cc3ccsc3)cc2s1 | -2.4 | 3.6 | -4.1 | 19.4 | x | x | x
CC(=O)NC1C(=O)N=C(SCC(=O)Nc2sc3c(c2C#N)CCCCCC3)NC1=O (stereo unspecified) | 16.4 | 49.7 | 1.8 | 8.1 | x | x | x
C=CCOc1ccc(/C=C/C(C)=N\O)cc1 | 18.6 | -5.4 | -21.5 | 58.8* | 67.5* | 60.3* | 46.9
O=C1NC(=Nc2ccccc2)S/C1=C\c1cccs1 | x | 6.6 | -1.2 | 56.1* | 29.9 | x | x
Cc1ccccc1NC(=O)Nc1ccccn1 | 12.9 | -0.8 | -6.6 | 52.9* | 68.5* | 46.8 | 33.1
N#C/C(=N\Nc1ccc(Cl)cc1)C(=O)c1ccccc1 | 21.3 | 58.5 | -59.3 | 54.7* | 59.2* | 73.5* | 84.2*
O=C(CC(=O)c1c(F)cccc1Cl)c1ccccc1O | 21.0 | 13.8 | -22.1 | 51.0* | 70.0* | 60.9* | 48.2
CC(NC(=O)c1cc(Br)ccc1Cl)c1ccccc1 (stereo unspecified) | x | -1.9 | 1.9 | -56.4 | x | x | x
CCOc1ccc(-c2c(C(=O)N/N=C/c3ccccc3)nnn2-c2nonc2N)cc1 | -5.8 | 13.3 | -2.9 | 15.7 | x | x | x
CCN(CC)c1ccc(NC(=O)CSC(=O)c2ccccc2)cc1 | x | 24.5 | x | 55.8* | 54.2* | 56.5* | 42.2
COC(=O)[C@@]12CCCN1[C@H](c1ccc(-c3ccc(Cl)c(Cl)c3)c(OC)c1)[C@H]1C(=O)N(C)C(=O)[C@H]12 | x | 20.5 | x | 13.9 | x | x | x
COc1ccc(NC(=O)c2ccc(-n3cncn3)c([N+](=O)[O-])c2)cc1OC | x | -8.4 | -13.1 | 14.4 | x | x | x
O=C1/C(=C\c2ccco2)SC(=S)N1c1ccc(O)cc1 | 75.6* | 393.1 | -6.0 | 81.2* | 60.9* | 26.5 | 31.6
COc1ccccc1C(=O)Nc1nc2ccccc2[nH]1 | 12.2 | -58.3 | -37.5 | 60.0* | 78.0* | 79.0* | 31.4
CCN=C(NCC)SC1CC(=O)N(c2ccccc2)C1=O (stereo unspecified) | 18.3 | -4.2 | -6.3 | -0.6 | x | x | x
CC1(C)CC(=O)c2cnc(N3CCc4ccccc4C3)nc2C1 | -9.6 | -8.6 | 2.6 | 61.5* | 42.5 | 6.3 | 24.9
CCCCOc1cccc(/C=C(\C#N)C(=O)NC2CC2)c1 | 18.3 | -2.8 | -39.5 | 51.1* | 54.2* | 37.9 | 32.1
N#Cc1ccc(-c2csc(NNC(=O)c3ccc(Br)cc3)n2)cc1 | 13.4 | 3.0 | -19.3 | 51.1* | 51.0* | 38.1 | 36.3
O=C(Nc1cccc(-c2cccc(Cl)c2)c1)C1CCN(CC2CCOC2)CC1 (stereo unspecified) | 12.0 | 194.5 | -9.4 | 28.3 | x | x | x
OC(COc1ccc(-c2ccccc2)cc1)CN1CCOCC1 (stereo unspecified) | 16.9 | 14.7 | 7.8 | 22.1 | x | x | x
CCOC(=O)Cc1csc(NC(=O)c2ccc(Br)s2)n1 | 39.0* | -7.6 | -9.4 | 66.9* | 76.2* | x | x
CCCCCC(=O)N1CCN(CCN=CC2=C(O)CC(c3ccco3)CC2=O)CC1 (stereo unspecified) | -14.9 | -27.2 | -22.9 | 53.4* | 54.4* | 42.9 | 51.8*
CCn1c(C)csc1=NC(=O)c1ccccc1O | -0.5 | 20.1 | -18.3 | 39.5 | x | x | x
SMILES | NALP1 inh | SUMO Mot1 rescue | PolyA inh | NALP3 yeast inh | NALP3 yeast conf | Casp1-ASC yeast | NALP3 yeast rt
O=C(Nc1cccc(Cl)c1)c1ccc2ncsc2c1 | 23.1 | 0.5 | 1.7 | 67.5* | 85.8* | 80.8* | 76.3*
Nn1nnc2ccccc21 | 3.1 | 3.3 | -2.3 | 22.5 | x | x | x
CCOC(=O)/C=C(\C)N1N=C(c2ccccc2)CC1c1ccccc1 (stereo unspecified) | 9.2 | x | -41.6 | 14.9 | x | x | x
CC(=O)N/N=C/c1ccccc1OCCOc1cccc(C)c1 | -4.9 | 49.2 | 0.1 | 17.2 | x | x | x
Nc1ccc(Oc2ncccn2)c(Cl)c1 | -0.1 | 3.6 | -8.4 | 1.2 | x | x | x
CN1C(=O)S/C(=C/c2ccccc2OCc2ccc(C(=O)O)cc2)C1=O | -19.6 | 119.8 | -11.4 | 19.4 | x | x | x
Cc1ccc(C(=O)NCCCNC(=O)c2ccccn2)cc1 | -0.1 | 1.2 | 7.3 | 6.9 | x | x | x
Cc1ccc(-n2nc3c(=O)n(CCCC(=O)NCc4ccc(F)cc4)nc(C)c3c2C)cc1 | 9.3 | 3.0 | -6.1 | 2.2 | x | x | x
COc1ccc2occ(C(=O)c3ccc(N)cc3)c2c1 | 22.9 | -9.5 | -0.9 | 56.5* | 68.5* | 48.8 | 44.9
CCS(=O)(=O)N1CCN(Cc2nc3ccccc3c(=O)[nH]2)CC1 | 23.3 | -7.4 | 5.1 | 11.2 | x | x | x
N#Cc1nc(COc2ccccc2)oc1N1CCCCC1 | -2.6 | 210.4 | -4.9 | 61.6* | 70.2* | 59.8* | 48.1
CC(C)(C)NC(=O)N1CCC(CO)(Cc2ccccc2Cl)CC1 | -2.4 | -1.1 | -5.3 | 4.9 | x | x | x
COc1ccc(C(NC(=O)c2c(F)c(F)c(F)c(F)c2F)c2ccccc2)cc1 (stereo unspecified) | 21.3 | 26.6 | 28.0 | 62.7* | 33.5 | x | x
Fc1ccccc1-c1nc2ccccc2[nH]1 | 22.4 | -11.2 | -13.7 | 60.4* | 57.8* | 53.9* | 59.5*
COC(=O)/C(=N/Nc1cccc(C)c1)N1CCCc2ccccc21 | 32.5 | 20.0 | -21.8 | 16.3 | x | x | x
CC(=Nc1cccc(O)c1)c1sc2ccccc2c1O | 7.3 | 8.4 | -16.7 | 52.3* | 50.2* | 19.4 | 22.9
O=C1c2ccsc2SCCN1Cc1ccccc1 | 7.8 | 8.8 | 4.6 | 58.0* | 42.8 | 48.3 | 47.0
Cc1ccc(-c2c[nH]c(=S)n2-c2ccccc2F)cc1 | -8.0 | x | -15.7 | 55.0* | 37.7 | x | x
Cc1cc(Cl)c(S(=O)(=O)NC2CCCCC2)cc1OCC(=O)Nc1nncs1 | 4.3 | 35.2 | 6.0 | 50.4* | 49.5* | 35.6 | 29.9
CC(C)N=c1cc2n(-c3ccc(Cl)cc3)c3ccccc3nc-2cc1Nc1ccc(Cl)cc1 | x | -29.6 | -11.5 | 56.0* | 68.4* | x | x
Cc1ccc(NC(=O)Nc2ncccc2C)cc1 | 11.3 | x | -21.2 | 42.7 | x | x | x
Cc1c(C(=O)Nc2nc3ccccc3[nH]2)oc2ccccc12 | 30.1 | 17.1 | -2.2 | 61.2* | 30.8 | x | x
Cc1cccc(OCc2nc(C#N)c(N3CCCC3)o2)c1 | 0.6 | 1.9 | -3.4 | 56.7* | 46.5 | 64.5* | 51.3*
Cc1ccc(N2CCN(S(=O)(=O)c3cccs3)CC2C)cc1 (stereo unspecified) | 35.3 | 58.9 | -14.1 | 55.6* | 57.4* | 57.0* | 50.0
Cc1cc2ncn(S(=O)(=O)N3CCOCC3)c2cc1C | 24.1 | 3.8 | 3.0 | 22.7 | x | x | x
COc1ccc(C(C)(C)C)cc1NC(=O)c1cncc(Br)c1 | 5.3 | 11.2 | -14.3 | 56.1* | 61.9* | 58.1* | 54.9*
